PubChem BioAssay AID602393 (Broad Institute, 2012)
Screen size: about 350,000 compounds; about 7,000 (2%) were called active. The sample holds actives, similar compounds and a random draw of the others, so the mix is not that of the screen. Unmarked numbers belong to inactive results. No stated cut-off is given here; in the data, active means activation above about 40%; inconclusive means no clear call, values can overlap the other calls; inactive means below that.

Assay: Bmi1 luciferase reporter increase in mESCs, primary screen, esBAF inhibitor project, mouse ES cells, Bmi1 luciferase knock-in, single point (AID 602393);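 further: 0% = median of the plate's neutral control wells and 100% = double that signal; a rise in the Bmi1 reporter signal indicates esBAF inhibition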
Settings: 24 h, at 12.5 µM, hits give high values, 100% = twice the neutral-well signal
In the case of CC(OC(=O)CN1C(=O)c2ccccc2C1=O)C(=O)c1ccccc1 (configuration not stated), the reporter increase is reported as -0.946%. Cn1c(COc2ccc(Cl)cc2)nc2ccccc2c1=O showed a reporter increase of 12.6%. Compound CCc1ccc(C(=O)COC(=O)c2ccco2)cc1 has a reporter increase of 13.9%. In the case of O=C(c1cc(-c2ccc(Cl)cc2)on1)N1CCN(c2ccccc2)CC1, the reporter increase is reported as 60.8% (active). Work on C[C@@H]1CN([C@H](C)CO)C(=O)CCCn2cc(nn2)CO[C@@H]1CN(C)Cc1ccc2cccnc2c1 yielded a reporter increase of -4.13%. For C=CCNC(=O)c1cc(-c2ccccc2O)on1, the reporter increase was 35.4%. With COc1cccc(C(=O)Nc2cccnc2)c1OC the reporter increase was 0.381%. Work on Cc1ccc(S(=O)(=O)N2C[C@H](O)COC[C@@H]3O[C@H](CC(=O)N[C@H]4CCN(Cc5ccccc5)C4)CC[C@H]32)cc1 yielded a reporter increase of -2.58%. Work on COc1ccc(S(=O)(=O)N(C)C[C@H]2Oc3c(NS(=O)(=O)c4ccc(F)cc4)cccc3C(=O)N([C@H](C)CO)C[C@H]2C)cc1 yielded a reporter increase of 0.834%. Work on CC1(C(=O)Nc2cccc(Oc3ccccc3)c2)CCN1Cc1ccccc1Cl (configuration not stated) yielded a reporter increase of -0.493%. CCCN(CC1CC1)C(=S)NC(=O)c1ccccc1Br showed a reporter increase of -4.35%. COc1ccccc1C(=O)Nc1ccc2c(c1)C(=O)N(C)C[C@@H](OC)[C@@H](C)CN(CC1CC1)[C@@H](C)CO2 showed a reporter increase of 2.64%. In the case of O=C(c1ccco1)N1CCN(C(=O)c2ccc(COc3ccc(F)cc3)o2)CC1, the reporter increase is reported as -8.59%. For O=c1c2ccccc2nnn1CSc1nnnn1-c1ccccc1, the reporter increase was 57.4% (active). For Cc1ccc2[nH]c(=O)c(COC(=O)c3ccccn3)cc2c1, the reporter increase was -2.11%. CO[C@@H](CN(C)S(=O)(=O)c1ccc(F)cc1)[C@H](C)CN(C(=O)Nc1ccccc1F)[C@@H](C)CO showed a reporter increase of 7.4%. In the case of O=C(NCc1ccco1)c1sc2cccc(F)c2c1Cl, the reporter increase is reported as 44% (active). In the case of CCOc1cccc(C(=O)Nc2nnc(-c3cccs3)s2)c1, the reporter increase is reported as 50% (active). For COc1ccc(C(=O)Nc2ccc(C3(C#N)CCCC3)cc2)cc1OC, the reporter increase was 44% (active). Work on O=c1cc(CN2CCCCCCC2)c2c(ccc3ccccc32)o1 yielded a reporter increase of 2.61%. For COc1ccc(NC(=O)Nc2ccc3c(c2)C(=O)N([C@@H](C)CO)C[C@@H](C)[C@@H](CN(C)C(=O)Nc2ccc(F)cc2)OCCCC[C@@H](C)O3)cc1, the reporter increase was 4.33%. In the case of CN(C)CC(=O)Nc1ccc2c(c1)[C@H]1C[C@@H](CC(=O)NCc3ccc(-c4ccccc4)cc3)O[C@H](CO)[C@H]1O2, the reporter increase is reported as 4.03%.
